Rows were chosen to be rich in hits. Some 28% of all compounds tested hit in one or more screens of this group.
Mac1 fbg inh – inhibitors of CD11b/CD18 adhesion to fibrinogen, primary screen, K562 cells, luminescence; ATPlite luminescence; Mn2+ added to activate the integrin; Integrin beta-2 (Homo sapiens) + Integrin alpha-M (Homo sapiens), P05107+P11215; hit rate 0.54% among 93,000; inhibition, % at 10 µM;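 active = primary inhibition of 50% or more at 10 µM, then 40% or more on retest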
Target sequence (P05107 whole entry, looked up, other chains not shown): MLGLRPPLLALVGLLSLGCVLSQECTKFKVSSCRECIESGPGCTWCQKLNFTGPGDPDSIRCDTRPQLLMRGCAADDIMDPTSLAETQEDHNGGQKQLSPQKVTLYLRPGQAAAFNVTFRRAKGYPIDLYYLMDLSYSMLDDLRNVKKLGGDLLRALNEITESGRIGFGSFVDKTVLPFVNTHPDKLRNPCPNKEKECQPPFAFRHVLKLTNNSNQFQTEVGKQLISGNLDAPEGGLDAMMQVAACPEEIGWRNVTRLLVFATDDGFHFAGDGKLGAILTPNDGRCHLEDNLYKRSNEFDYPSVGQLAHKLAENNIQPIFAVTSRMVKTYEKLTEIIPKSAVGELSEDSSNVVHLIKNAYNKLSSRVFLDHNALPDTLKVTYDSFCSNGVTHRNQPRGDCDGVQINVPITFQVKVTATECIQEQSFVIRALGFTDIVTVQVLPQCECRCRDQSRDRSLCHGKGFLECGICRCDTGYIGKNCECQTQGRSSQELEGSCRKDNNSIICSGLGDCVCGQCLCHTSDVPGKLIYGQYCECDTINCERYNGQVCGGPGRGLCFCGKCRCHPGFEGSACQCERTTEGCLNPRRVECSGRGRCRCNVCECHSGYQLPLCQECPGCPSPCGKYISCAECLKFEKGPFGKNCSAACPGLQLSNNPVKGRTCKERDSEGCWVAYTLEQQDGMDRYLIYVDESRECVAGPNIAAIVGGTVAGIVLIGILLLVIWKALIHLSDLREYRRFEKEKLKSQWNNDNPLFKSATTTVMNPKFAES
CD11b adhes enh – enhancers of CD11b/CD18 adhesion to fibrinogen, primary screen, K562 cells, luminescence | Integrin beta-2 (Homo sapiens) + Integrin alpha-M (Homo sapiens), P05107+P11215 | ATPlite luminescence | activation, % at 10 µM | hit rate 0.07% among 93,000 | AID 1499, 2009;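 active = 10 µM primary screen giving 50% or more activity, confirmed by 40% or more on retest at that dose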
CYP2C9 act – human CYP2C9 activators, primary screen, biochemical, luminescence; Cytochrome P450 2C9 (Homo sapiens), P11712; recombinant CYP2C9, luciferin-H conversion; active compounds read high; factor 1 = untreated enzyme, 0 = blocked; activation factor at 5 µM; hit rate 1.4% among 96,000; AID 1024, 2008;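 active = activation factor of 2 or more for CYP2C9 at a 5 µM dose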
CYP2C19 act – human CYP2C19 activators, primary screen, biochemical, luminescence. recombinant CYP2C19, luciferin-H EGE luminescence; active compounds read high; 0 = fully inhibited enzyme, 1 = untreated enzyme. activation factor at 5 µM. 96,000 tested, under 10 active. Cytochrome P450 2C19 (Homo sapiens), P33261;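 active = activation factor of at least 2 at 5 µM in the primary screen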
CYP2C19 inh – blockers of cytochrome P450 2C19 activity – biochemical, luminescence, ADME assay, primary screen | P33261 | CYP2C19 Supersomes, luciferin-H EGE luminescence, 30 min | inhibition, % at 5 µM | hit rate 21% among 96,000;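 active = CYP2C19 inhibition above a set limit at 5 µM in the primary screen, cut at about 50% in these data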
CYP2C9 inh – blockers of cytochrome P450 2C9 activity – biochemical, luminescence, ADME assay, primary screen | CYP2C9 Supersomes, luciferin-H conversion | hit rate 20% among 96,000 | AID 777, 2007 | P11712 | inhibition, % at 5 µM;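 active = blocking of liver enzyme CYP2C9 beyond about 50% at 5 µM, limit read from the data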
Of the large screens only hits and unclear results are named; the others gave an inactive call.

CCNC(=O)OCC12CC3CC(CC(C3)C1)C2	none (no result: CYP2C9 act, CYP2C19 act, CYP2C19 inh, CYP2C9 inh)
COc1ccccc1CC(=O)Nc1ccc(-c2noc(COc3ccc(Br)cc3)n2)cc1	none
CC(C)OC(=O)CSc1nnc(SCc2cccc3ccccc23)s1	CYP2C19 inh 71
Cc1sc2c(c1C)CN(Cc1ccncc1)CN2C(=O)c1ccco1	CYP2C19 inh 77.2, CYP2C9 inh 91.0
CCCOc1ccc(S(=O)(=O)n2cc(Br)c(=O)[nH]c2=O)cc1	CYP2C9 inh 98
COc1cccc(/C(O)=C2/C(=O)C(=O)N(CCN3CCOCC3)C2c2cccs2)c1 (stereo not given)	none (no result: Mac1 fbg inh, CD11b adhes enh)
CSc1nc2ccc(NS(=O)(=O)c3ccc4c(c3)OCCO4)cc2s1	CYP2C19 inh 100, CYP2C9 inh 84
C/C=C/c1ccc(Oc2nnnn2-c2ccc(C(N)=O)cc2)c(OC)c1	none
Cc1sc2ncn(CC(=O)N(CC(=O)NC3CCCC3)Cc3cccs3)c(=O)c2c1C	CYP2C9 inh 56
O=C(CSc1nnc2ccccn12)N1CCOCC1	none
Cc1cc(C)cc(CC(Cc2nc3ccccc3[nH]2)c2nc3ccccc3[nH]2)c1 (stereo not given)	CYP2C19 inh 97, CYP2C9 inh 77
CCOC(=O)c1ccc(NC(=O)CCc2nc(-c3ccccc3Cl)no2)cc1	CYP2C9 inh 96
Cn1cccc1CNCc1ccccc1Cl	none
O=C(C1CCCN(S(=O)(=O)c2cccc3cccnc23)C1)N1CCN(c2ccc(F)cc2)CC1 (stereo not given)	CYP2C19 inh 61.1
CCN(CCNC(=O)C1CCN(c2nnc(-n3cccc3)s2)CC1)c1ccccc1	CYP2C19 inh 83, CYP2C9 inh 87
O=C(COc1ccc(Cl)cc1)NCCSCc1cccc(Cl)c1	none (no result: Mac1 fbg inh, CD11b adhes enh)
COc1ccc(C(=O)NCC(=O)OCC(=O)c2ccc3c(c2)OCCO3)cc1	none
CSc1nc2ccc(S(=O)(=O)N3CCCCC3)cc2s1	none
CC(=O)c1cccc(NC(=O)C(OC(=O)/C=C/c2ccc3c(c2)OCO3)c2ccccc2)c1 (stereo not given)	CYP2C19 inh 76, CYP2C9 inh 95
COc1c(Cl)cc(C(=O)Nc2ccccc2-c2ccccc2)cc1Cl	none (no result: Mac1 fbg inh, CD11b adhes enh)
CCOc1cc(C=O)ccc1OCCSc1ccc(C)cc1	CYP2C19 inh 76.7, CYP2C9 inh 69.7
COCC(=O)N1CCCN(c2nc3c(C)cccc3cc2C#N)CC1	CYP2C19 inh 64
Cc1ccc(S(=O)(=O)N2CCCC(C(=O)N(Cc3cccs3)C3CC3)C2)cc1 (stereo not given)	CYP2C19 inh 99
O=C(Nc1ccc(Cl)cc1)N1CCSc2ccccc21	none
COc1cccc(N(C(=O)c2cccs2)c2nc3ccccc3s2)c1	none
C/C(N)=C(/C#N)C(=O)CSc1nnc(Nc2c(C)cccc2C)s1	CYP2C19 inh 72.4, CYP2C9 inh 68.6
CCN1CCN(c2nc3c(C)cccn3c(=O)c2/C=C(\C#N)S(=O)(=O)c2ccc(C)cc2)CC1	CYP2C9 inh 89
O=C(NCCCN1CCOCC1)c1ccc(CS(=O)(=O)Cc2ccc(Cl)cc2)o1	none
Cc1nn2c(-n3ccnc3)c3c(nc2c1-c1ccccc1)CCC3	CYP2C19 inh 96, CYP2C9 inh 63
CCCN=C(Nc1ccc(Cl)cc1)c1cccnc1	CYP2C19 inh 54
Cn1nc(C(F)(F)F)c(C#N)c1N1CCN(c2cccc(C(F)(F)F)c2)CC1	none
Cc1ccc(N2CCN(C(=O)c3ccccc3Br)CC2)c(C)c1	CYP2C19 inh 98, CYP2C9 inh 62
O=C(CCCn1c(SCC(=O)NCC2CCCO2)nc2ccccc2c1=O)NCC1CCCO1 (stereo not given)	none
CCCCC(=O)Nc1cccc(NC(=S)NC(C)=O)c1	none (no result: CYP2C9 act, CYP2C19 act, CYP2C19 inh, CYP2C9 inh)
COC(=O)c1ccc(C(=O)OC)c(N)c1	none
CC1=C(C(N)=O)C(c2ccncc2)n2nc(-c3ccccc3Cl)nc2N1 (stereo not given)	none
CC(C)N(Cc1nc(-c2ccccc2)no1)C(=O)CN(C)S(=O)(=O)c1ccc(Br)cc1	CYP2C19 inh 52, CYP2C9 inh 58
Nc1nnc(SCc2ccc(F)cc2Cl)s1	CYP2C19 inh 91
COc1ccc(OC)c(N2C(=O)C(Cl)=C(N3CCOCC3)C2=O)c1	CYP2C19 inh 60
O=C(Cn1nnc(-c2ccc(Cl)cc2)n1)NCCC1=CCCCC1	CYP2C19 inh 52.5
C=CCN1C(=O)C(CC(=O)Nc2ccc(C)cc2)SC1=Nc1c(C)n(C)n(-c2ccccc2)c1=O (stereo not given)	CYP2C19 inh 62, CYP2C9 inh 66
O=C(NC1CCCC1)C(c1cccs1)N(CC1CCCO1)C(=O)Cc1cccs1 (stereo not given)	none
Cc1nnsc1Sc1cccc(C(F)(F)F)c1	none
C/C(=N\O)C(=O)OC1CC(C)CCC1C(C)C (stereo not given)	CYP2C19 inh 96, CYP2C9 inh 96
C(=C\c1ccccc1)/C=N/Nc1nc(N2CCOCC2)nc(N2CCOCC2)n1	none
COCCNC(=S)N1CCOCC1	none (no result: CYP2C9 act, CYP2C19 act, CYP2C19 inh, CYP2C9 inh)
CCOC(=O)N1CCC2(CC1)C(C#N)=C(N)Oc1n[nH]c(C)c12	CYP2C19 inh 50
CCCN(c1nc(C)cc(OC)n1)S(=O)(=O)c1ccccc1	none (no result: CYP2C9 act, CYP2C19 act, CYP2C19 inh, CYP2C9 inh)
Cc1ccc(S(=O)(=O)N2CCOCC2)cc1C(=O)NCCCn1ccnc1	CYP2C19 inh 65, CYP2C9 inh 76
CCCN1CCN(C(=S)Nc2ccccc2C(F)(F)F)CC1	none (no result: CYP2C9 act, CYP2C19 act, CYP2C19 inh, CYP2C9 inh)
COC(=O)CSc1nnc(-c2ccc3c(c2)OCO3)n1C	none (no result: Mac1 fbg inh, CD11b adhes enh)
CCOCCOC(=O)C1=C(C)NC2=C(C(=O)CC(c3cccs3)C2)C1c1ccsc1 (stereo not given)	none
CCCCn1c(N)c(-c2nc3ccccc3s2)c2c([N+](=O)[O-])nn(CC)c(=O)c21	CYP2C9 inh 67.9
CS(=O)(=O)N1Cc2ccccc2CC1C(=O)Nc1ccccc1C(N)=O (stereo not given)	none
COc1cc(C)c(N(C(C)=O)c2ccccc2)c(C)c1	CYP2C19 inh 61
COc1ccc(OC)c(S(=O)(=O)N(C)CC(=O)N2CCN(c3ccccc3F)CC2)c1	CYP2C19 inh 75.7, CYP2C9 inh 68.3
c1ccc2[nH]c(SCCN3CCOCC3)nc2c1	CYP2C19 inh 59
OCCNc1nc(N2CCN(Cc3ccccc3)CC2)nc2ccccc12	CYP2C9 inh 54
COc1ccc(OC)c(C(=O)c2ccc(C(=O)N3CCCCC3)cc2)c1	CYP2C9 inh 72.9 (no result: Mac1 fbg inh, CD11b adhes enh)

From PubChem BioAssay
